Rows were chosen to be rich in hits. Some 8.3% of all compounds tested hit in one or more screens of this group.
Giardia killer = Small Molecules that selectively kill Giardia lamblia: qHTS. Giardia lamblia trophozoite viability. activity change, % at 7.66 µM, hits read low. 0.15% of 340,000 active; in the data active = activity change below about -80%; inconclusive = between about -30% and that limit;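 also: parasites exposed to compound for two days anaerobically before the ATP read; % is scaled to controls: 0 for no effect and ±100 for the full control effect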
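Each well holds 100 Giardia trophozoites and compound. After two days (48 hrs) at 37 deg C in anaerobic conditions, ATP is quantified by luminescence.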
BCR signal inh = qHTS Assay to Find Inhibitors of Chronic Active B-Cell Receptor Signaling; AID 493014, 2011; 0.05% of 340,000 active; Potency, µM (doses to about 46.1 µM), for inactives: at the highest dose activity change, negative = inhibition, most hits filed as inhibitors; ABC-DLBCL IkBa-CBG/CBR reporter, luminescence ratio, 4 h; active = well fitted inhibition curve with a large enough effect in the signal ratio, with a control signal flat, not every such curve was filed as active; inconclusive = small, poorly fitted or top-dose-only effect, or effect the other way, or a change in a side signal; the % refers to the signal ratio;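 also: potency is read from the fitted curve at half-maximal effect; plate controls were basal doxycycline-induced cells for no effect and cells given 10 µM MG132 for full effect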
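Cell line TMD8 (human ABC DLBCL), stably expressing tet-inducible CBG68-IkBa fusion and CBR; IMDM/0.5% FBS; cpd up to 46 uM; dox induction, 4 h, 37C/5% CO2; dual luminescence; green/red ratio; MG132 control.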
VP16 counter = VP16 counterscreen qHTS for inhibitors of ROR gamma transcriptional activity; Potency, µM (titrated, usually from 53.6 µM), without a hit: top-dose activity, negative = inhibition, hits mostly inhibitors; 3.5% of 310,000 active; AID 2546, 2010; Drosophila S2 Gal4-VP16 UAS-luciferase, luminescence, 20 h;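 also: Gal4-VP16 expression switched on by copper sulfate through the metallothionein promoter; potency is read from the fitted curve at half-maximal effect; % is scaled to controls: 0 for no effect and ±100 for the full control effect; nearly all actives have a fitted effect of over 50% in size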
RORgamma inh = qHTS for inhibitors of ROR gamma transcriptional activity; Potency, µM (highest dose often 53.6 µM), for inactives: at the top dose activity change, negative = inhibition, most hits filed as inhibitors; 5.4% of 310,000 active; Drosophila S2 Gal4-RORgamma UAS-luciferase reporter, 20 h; AID 2551, 2010; also: potency is read from the fitted curve at half-maximal effect; % is scaled to controls: 0 for no effect and ±100 for the full control effect; nearly all actives have a fitted effect of over 60% in size
Target sequence (P51450 whole entry, looked up, the tested form may be a part): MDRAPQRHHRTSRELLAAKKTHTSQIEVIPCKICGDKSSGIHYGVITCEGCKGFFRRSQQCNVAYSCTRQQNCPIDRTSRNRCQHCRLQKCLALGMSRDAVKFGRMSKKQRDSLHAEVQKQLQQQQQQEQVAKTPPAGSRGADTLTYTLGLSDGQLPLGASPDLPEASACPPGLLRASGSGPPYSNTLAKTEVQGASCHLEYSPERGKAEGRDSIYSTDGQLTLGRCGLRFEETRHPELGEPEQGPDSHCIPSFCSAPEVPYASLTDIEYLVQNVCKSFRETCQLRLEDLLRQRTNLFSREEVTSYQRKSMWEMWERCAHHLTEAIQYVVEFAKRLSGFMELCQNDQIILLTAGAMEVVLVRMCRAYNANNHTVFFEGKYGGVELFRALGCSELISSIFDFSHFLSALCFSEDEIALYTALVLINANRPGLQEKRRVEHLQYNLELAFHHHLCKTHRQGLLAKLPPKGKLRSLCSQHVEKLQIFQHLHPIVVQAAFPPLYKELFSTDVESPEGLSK
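ROR gamma transcriptional activity was tracked as Gal4-UAS luciferase output in stably transfected Drosophila Schneider cells, with compound added 1 hr before 700 uM copper sulfate induction and a 20 hr ambient-temperature incubation.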
MCF10A rerep = A quantitative high throughput screen for small molecules that induce DNA re-replication in MCF 10a normal breast cells | MCF 10A DNA re-replication, Hoechst nuclear intensity, 48 h | Potency, µM (series often up to 46.1 µM), inactives show at the highest dose activity, positive = re-replication, most hits filed as activators | 2.9% of 350,000 active; also: potency is read from the fitted curve at half-maximal effect; % of control where 0% means no effect; nearly all actives have a fitted effect of over 50% in size
SW480 rerep = A quantitative high throughput screen for small molecules that induce DNA re-replication in SW480 colon adenocarcinoma cells; Potency, µM (highest dose often 46.1 µM), for the others: at the top dose re-replication activation, hits mostly activators; 1.8% of 340,000 active; SW480 DNA re-replication, Hoechst DNA content imaging, 48 h; also: potency is read from the fitted curve at half-maximal effect; % of control where 0% means no effect; nearly all actives have a fitted effect of over 55% in size
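Treated cells incubate 48 hr (37 C, 5% CO2), are stained 40 min with Hoechst, and nuclear fluorescence is enumerated; a rise in nuclei with high DNA signal marks re-replication.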
Active calls of the source: *; ? = inconclusive; . = no result shown; [ ] = remark or other dose. Unless noted, calls follow the shape of the dose curve; as a rule, active = well fitted curve in the direction sought with a large enough effect; inconclusive = small, poorly fitted or top-dose-only effect, or another doubt; inactive = no such curve, though single readings can be large; an effect the other way counts as inactive or inconclusive.

SMILES | Giardia killer | BCR signal inh | VP16 counter | RORgamma inh | MCF10A rerep | SW480 rerep
O=C(Nc1ccc(Nc2ccccc2)cc1)c1ccccc1F | -3.6 | ? | -9.6% | 23.9% | ? | 4.61µM*
CC(C)n1c(NCc2ccc(N(C)C)cc2)nc2ccccc21 | -17.9 | -0.3% | -4.2% | -2.0% | -16.6% | -8.9%
C[C@@]12C(=O)N(CC3CC3)CC(=O)N1[C@H](/C=C/c1ccccc1)[C@@H]1C(=O)N(c3ccccc3)C(=O)[C@@H]12 | 25.8 | 18.2% | -2.3% | -15.3% | 15.0% | ?
Cc1[nH]c2ccc(-c3n[nH]c(=S)n3-c3ccccc3)cc2c1C | -2.9 | ? | ? | 7.94µM* | ? | -7.0%
CC(C)(C)C(=O)Nc1nnc(SCc2cccc(F)c2)s1 | 16.2 | 18.4% | 7.6% | ? | 0.651µM* | -9.8%
O=C(NC(=S)Nc1ccccc1N1CCCCC1)c1cccs1 | 18.2 | 0.9% | ? | 1.58µM* | ? | ?
Oc1ccc(O)cc1 | . | . | ? | 11.2µM* | ? | ?
O=C(N/N=C/C=C\c1ccccc1[N+](=O)[O-])c1cc(-c2ccc3ccccc3c2)n[nH]1 | -18.3 | ? | 4.47µM* | 3.16µM* | 10.3µM* | 8.2µM*
CCC1CCC(N2CCN(c3cccc(OC)c3)CC2)CC1 (centres undefined) | -17.1 | 4.3% | 5.8% | -3.1% | 5.17µM* | -53.9%
Cc1ccc(S(=O)(=O)c2c(N)n(Cc3ccco3)c3nc4ccccc4nc23)cc1C | 9.3 | ? | 10.3% | 12.6% | 14.6µM* | ?
CC(C)C[C@H](NC(=O)c1[nH]cnc1C(=O)N[C@@H](C)C(=O)OCc1ccccc1)C(=O)OCc1ccccc1 | -16.2 | 1.0% | . | . | 8.8% | 18.7%
CCn1c(SCC(=O)NC2(C#N)CCCCC2)nc2ccccc2c1=O | 6.7 | -3.8% | . | . | 6.5% | -1.2%
O=C(COC(=O)c1cc(-c2cccnc2)nc2ccccc12)Nc1ccc(F)cc1F | 5.7 | ? | -16.0% | 9.6% | 1.5% | 0.6%
CCn1c(=O)c(C(=O)NNC(=O)Cc2ccccc2)c(O)c2ccccc21 | -3.1 | -2.4% | -22.4% | 12.6µM* | 20.0% | ?
COc1cc(C(=O)NC2CCN(C)CC2)ccc1Nc1ncc2c(n1)N(Cc1ccccc1)CCC(=O)N2C | -2.7 | . | . | . | 23.1µM* | ?
COC(=O)C1=C[C@@H](C(=O)OC)C2C3=C(C(=O)C24CCCCC4)[C@H](C)n2c(=O)n(-c4ccccc4)c(=O)n2[C@@H]3C1 (some centres undefined) | -18.0 | . | -6.6% | -28.5% | 0.8% | -55.1%[9.22 µM]
C[C@@H]1OC(OC2CC[C@@]3(C)C(CC[C@@]4(C)C3CC=C3C5CC(C)(C)CC[C@]5(C(=O)OC5OCC(O)[C@@H](O)[C@@H]5OC5O[C@@H](C)[C@H](O[C@H]6OC(CO)C(O)C(O)C6O)C(O)C5O)C(O)C[C@@]34C)C2(C)C)C(O)C(O)[C@H]1OC1OCC(O)C(O)[C@H]1O (some centres undefined) | . | . | ? | -19.9% | . | .
COc1ccc(Br)cc1S(=O)(=O)NNC(=O)c1c(C)nc2ccccn12 | -0.5 | 16.7% | -3.8% | 39.7% | -1.0% | 4.9%
CC(C)(C)C(=O)Nc1nnc(SCc2ccc(F)cc2)s1 | -1.8 | 12.9% | -1.8% | ? | -0.6% | -14.9%
COC(=O)c1cnn(-c2ccccc2)c1-n1cccc1C=O | 3.5 | -0.6% | 2.6% | -3.0% | -3.1% | -11.2%
COc1ccc(C(=O)NC(=S)NNC(=O)Cc2cccs2)cc1 | -4.0 | ? | ? | 6.31µM* | 324.8%[0.0737 µM] | -3.8%
CCN1CCN(c2nc(Nc3cccc(OC)c3)nc(N)c2[N+](=O)[O-])CC1 | 20.1 | ? | -0.2% | -7.4% | 27.7% | 16.4µM*
CCOc1ccc(C(=O)Nc2ccc(NC(=O)c3ccco3)c(Cl)c2)cc1Cl | -6.3 | 21.5% | 6.0% | 35.6% | ? | ?
COC(=O)N/N=C(\C)c1ccc(OC(F)F)cc1 | -11.8 | 0.5% | -14.7% | 6.1% | 0.5% | -4.3%
CCCNC(=S)Nc1cccc(C(F)(F)F)c1 | -7.3 | 6.0% | ? | 10µM* | 1.9% | -2.0%
SMILES | Giardia killer | BCR signal inh | VP16 counter | RORgamma inh | MCF10A rerep | SW480 rerep
O=C(O)CC1(CC(=O)NCc2ccc(F)cc2)CCCCC1 | 27.6 | ? | 1.4% | 6.6% | 3.0% | -2.5%
O=C(NP(=O)(N1CCOCC1)N1CCOCC1)C1=C(N2CCOCC2)/C(=C\c2ccccc2)CC1 | 15.7 | 0.9% | 3.1% | -3.9% | 23.1µM* | ?
N#C/C(=C\c1c(N(Cc2ccccc2)Cc2ccccc2)nc2ccccn2c1=O)C(N)=O | -1.5 | ? | 7.08µM* | ? | -0.6% | -8.3%
CCC(=O)NCc1nc2ccccc2n1Cc1ccccc1F | 0.4 | -16.9% | 1.0% | -1.1% | 7.6% | -5.3%
O=C(CN1CCN(CC(=O)Nc2ccccc2Cl)CC1)NCC1(N2CCCCC2)CCCCC1 | 7.9 | -5.1% | . | . | -1.6% | 11.5%
c1ccc(C2=NNC(c3ccccn3)=NN2)nc1 | -18.6 | ? | ? | ? | -16.0% | ?
COc1cc(C(=O)N(Cc2cccnc2)c2nc3cc(C)c(C)cc3s2)cc(OC)c1OC | . | -1.9% | . | . | . | .
CCCCCCCCOc1ccc(C(=O)O)cc1 | -26.2 | 0.9% | -8.0% | 25.2% | -31.7% | -2.6%
COc1cccc(C(=O)Nc2cccc3c2ccc2cccn23)c1 | -3.4 | -12.1% | 14.7% | 2.3% | ? | 16.4µM*
CCOC(=O)c1ccc(NC(=S)N2CCCC(C)C2)cc1 (centres undefined) | -1.5 | -11.4% | ? | 12.6µM* | -2.7% | -1.3%
CN(C)CCSc1nc(O)c(-c2ccccc2)c(=O)n1-c1ccccc1 | -16.5 | 1.0% | -1.6% | -1.2% | -2.0% | -9.7%
O=C(NNC(=S)Nc1cccc(C(F)(F)F)c1)c1ccccc1Cl | 5.0 | -2.6% | 10µM* | 12.6µM* | 21.1% | 5.2%
COc1ccc(Nc2nc(C)cc(-c3cc(-c4ccccc4)on3)n2)cc1 | -11.0 | . | . | . | 10.0% | -5.6%
COc1ccc(/C=N/NC(=S)Nc2cc(S(=O)(=O)N3CCOCC3)ccc2N2CCOCC2)cc1O | 6.8 | ? | ? | ? | ? | ?
CC1CCN(CCCNC(=O)c2ccc3c(=O)n(Cc4ccc(Cl)cc4)c(=S)[nH]c3c2)CC1 | 15.4 | -20.2% | 20µM* | 12.6µM* | ? | ?
N#Cc1cc(C#N)c(SCC(=O)N2CC(=O)Nc3ccccc32)nc1N | 31.6 | -6.3% | . | . | 5.7% | -2.8%
O=c1c2ccccc2nc(SCc2cccc(F)c2)n1C1CCCC1 | 8.8 | -1.5% | -4.7% | 17.9% | 18.4µM* | 10.6%
